# Measurements reported in paper PMC12820563, “FoxP3 forms a head-to-head dimer in vivo and stabilizes its multimerization on adjacent microsatellites”.
# In all, about 16,000 sequences were measured (“rpm ratio (pull-down/input)”: median about 0.5, highest 2% from about 5.5 on). The list comes from a sample in which the highest values are over-represented; it also holds similar and randomly drawn sequences.
# Biological target: T1, MBP-FoxP3dN (Mus musculus, UniProt Q99JB6 188-423)
# T1 sequence: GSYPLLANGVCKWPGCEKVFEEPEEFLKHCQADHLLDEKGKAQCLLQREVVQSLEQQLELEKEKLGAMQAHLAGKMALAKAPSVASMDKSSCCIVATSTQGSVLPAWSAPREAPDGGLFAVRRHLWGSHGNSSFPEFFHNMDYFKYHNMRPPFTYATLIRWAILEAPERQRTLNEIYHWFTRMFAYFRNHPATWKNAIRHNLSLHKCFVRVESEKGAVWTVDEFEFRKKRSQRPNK
# Assay: PD-seq (MBP pull-down with sequencing); 20 mM Tris-HCl pH 7.5, 100 mM NaCl, 1.5 mM MgCl2, 0.4 uM protein, 0.1 uM dsDNA library, 30 min, room temperature, amylose pull-down; high values mean tight binding
# Conditions: protein: recombinant; tags: His6-MBP; chain copies: 2; dsDNA, one strand shown
# How it was run: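 Mouse FoxP3 or FoxP1 fragment lacking the N-terminus, His6-MBP-tagged and expressed in E. coli, was incubated at 0.4 µM with 0.1 µM Klenow-filled degenerate double-stranded DNA library for 30 min at room temperature in Tris pH 7.5 buffer with NaCl and MgCl2. Complexes captured on amylose resin were washed three times and their DNA sequenced on Illumina. Binding is reads-per-million enrichment of pull-down over input, replicates pooled.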
row,Sequence,binding signal
1,GATGATTGTTCTCCCAGCTGATGAATTTGCTGCTTCGAGTAAACAAATTTTCCTAATCTTTCTGTTCAAGCGCCATCTAC,3.05 RPM ratio (pull-down/input)
2,GATGATTGTTCTCCCAGCTGATGAATTTGCCGCCTCGAGTAAACAAATTTTCCTAATCTTTCTGTTCAAGCGCCATCTAC,0.88 RPM ratio (pull-down/input)
3,GATGATTGTTCTCCCAGCTGATGAATTCGAGCCATCGAGTAAACAAATTTTCCTAATCTTTCTGTTCAAGCGCCATCTAC,1.13 RPM ratio (pull-down/input)
4,GATGATTGTTCTCCCAGCTGATGAATTGGATTTATCGAGTAAACAAATTTTCCTAATCTTTCTGTTCAAGCGCCATCTAC,1.47 RPM ratio (pull-down/input)
5,GATGATTGTTCTCCCAGCTGATGAATTTTTTGAATCGAGTAAACAAATTTTCCTAATCTTTCTGTTCAAGCGCCATCTAC,0.229 RPM ratio (pull-down/input)
6,GATGATTGTTCTCCCAGCTGATGAATTCGCCCACTCGAGTAAACAAATTTTCCTAATCTTTCTGTTCAAGCGCCATCTAC,0.406 RPM ratio (pull-down/input)
7,GATGATTGTTCTCCCAGCTGATGAATTACCCCATTCGAGTAAACAAATTTTCCTAATCTTTCTGTTCAAGCGCCATCTAC,0.3 RPM ratio (pull-down/input)
8,GATGATTGTTCTCCCAGCTGATGAATTGTGTTATTCGAGTAAACAAATTTTCCTAATCTTTCTGTTCAAGCGCCATCTAC,7.88 RPM ratio (pull-down/input)
9,GATGATTGTTCTCCCAGCTGATGAATTCATCTCATCGAGTAAACAAATTTTCCTAATCTTTCTGTTCAAGCGCCATCTAC,0.393 RPM ratio (pull-down/input)
10,GATGATTGTTCTCCCAGCTGATGAATTAAAGTGTTCGAGTAAACAAATTTTCCTAATCTTTCTGTTCAAGCGCCATCTAC,0.592 RPM ratio (pull-down/input)
11,GATGATTGTTCTCCCAGCTGATGAATTCTATAGCTCGAGTAAACAAATTTTCCTAATCTTTCTGTTCAAGCGCCATCTAC,0.43 RPM ratio (pull-down/input)
12,GATGATTGTTCTCCCAGCTGATGAATTATGATAATCGAGTAAACAAATTTTCCTAATCTTTCTGTTCAAGCGCCATCTAC,0.653 RPM ratio (pull-down/input)
13,GATGATTGTTCTCCCAGCTGATGAATTAGCTCGCTCGAGTAAACAAATTTTCCTAATCTTTCTGTTCAAGCGCCATCTAC,0.272 RPM ratio (pull-down/input)
14,GATGATTGTTCTCCCAGCTGATGAATTAACGGGTTCGAGTAAACAAATTTTCCTAATCTTTCTGTTCAAGCGCCATCTAC,0.329 RPM ratio (pull-down/input)
15,GATGATTGTTCTCCCAGCTGATGAATTTGTTGTATCGAGTAAACAAATTTTCCTAATCTTTCTGTTCAAGCGCCATCTAC,7.55 RPM ratio (pull-down/input)
16,GATGATTGTTCTCCCAGCTGATGAATTACCACTGTCGAGTAAACAAATTTTCCTAATCTTTCTGTTCAAGCGCCATCTAC,0.41 RPM ratio (pull-down/input)
17,GATGATTGTTCTCCCAGCTGATGAATTGAAGCATTCGAGTAAACAAATTTTCCTAATCTTTCTGTTCAAGCGCCATCTAC,4.38 RPM ratio (pull-down/input)
18,GATGATTGTTCTCCCAGCTGATGAATTAGTTTTTTCGAGTAAACAAATTTTCCTAATCTTTCTGTTCAAGCGCCATCTAC,3.9 RPM ratio (pull-down/input)
19,GATGATTGTTCTCCCAGCTGATGAATTTGTATGCTCGAGTAAACAAATTTTCCTAATCTTTCTGTTCAAGCGCCATCTAC,6.51 RPM ratio (pull-down/input)
20,GATGATTGTTCTCCCAGCTGATGAATTCTGGCCATCGAGTAAACAAATTTTCCTAATCTTTCTGTTCAAGCGCCATCTAC,1.12 RPM ratio (pull-down/input)

row,Sequence,binding signal
1,GATGATTGTTCTCCCAGCTGATGAATTTCTTGCCTCGAGTAAACAAATTTTCCTAATCTTTCTGTTCAAGCGCCATCTAC,0.494 RPM ratio (pull-down/input)
2,GATGATTGTTCTCCCAGCTGATGAATTCCGCTGTTCGAGTAAACAAATTTTCCTAATCTTTCTGTTCAAGCGCCATCTAC,1.28 RPM ratio (pull-down/input)
3,GATGATTGTTCTCCCAGCTGATGAATTTGTATGTTCGAGTAAACAAATTTTCCTAATCTTTCTGTTCAAGCGCCATCTAC,6.63 RPM ratio (pull-down/input)
4,GATGATTGTTCTCCCAGCTGATGAATTGTTCGCATCGAGTAAACAAATTTTCCTAATCTTTCTGTTCAAGCGCCATCTAC,1.1 RPM ratio (pull-down/input)
5,GATGATTGTTCTCCCAGCTGATGAATTGAAAACATCGAGTAAACAAATTTTCCTAATCTTTCTGTTCAAGCGCCATCTAC,1.27 RPM ratio (pull-down/input)
6,GATGATTGTTCTCCCAGCTGATGAATTTGCTATTTCGAGTAAACAAATTTTCCTAATCTTTCTGTTCAAGCGCCATCTAC,5.54 RPM ratio (pull-down/input)
7,GATGATTGTTCTCCCAGCTGATGAATTTGCCCTGTCGAGTAAACAAATTTTCCTAATCTTTCTGTTCAAGCGCCATCTAC,0.487 RPM ratio (pull-down/input)
8,GATGATTGTTCTCCCAGCTGATGAATTCAATTGGTCGAGTAAACAAATTTTCCTAATCTTTCTGTTCAAGCGCCATCTAC,2.04 RPM ratio (pull-down/input)
9,GATGATTGTTCTCCCAGCTGATGAATTAGCTGATTCGAGTAAACAAATTTTCCTAATCTTTCTGTTCAAGCGCCATCTAC,1.17 RPM ratio (pull-down/input)
10,GATGATTGTTCTCCCAGCTGATGAATTCGCAAACTCGAGTAAACAAATTTTCCTAATCTTTCTGTTCAAGCGCCATCTAC,0.431 RPM ratio (pull-down/input)
11,GATGATTGTTCTCCCAGCTGATGAATTGTGCATCTCGAGTAAACAAATTTTCCTAATCTTTCTGTTCAAGCGCCATCTAC,8.03 RPM ratio (pull-down/input)
12,GATGATTGTTCTCCCAGCTGATGAATTTGTTTGATCGAGTAAACAAATTTTCCTAATCTTTCTGTTCAAGCGCCATCTAC,5.99 RPM ratio (pull-down/input)
13,GATGATTGTTCTCCCAGCTGATGAATTGAAGGGATCGAGTAAACAAATTTTCCTAATCTTTCTGTTCAAGCGCCATCTAC,0.265 RPM ratio (pull-down/input)
14,GATGATTGTTCTCCCAGCTGATGAATTGCCAAATTCGAGTAAACAAATTTTCCTAATCTTTCTGTTCAAGCGCCATCTAC,0.453 RPM ratio (pull-down/input)
15,GATGATTGTTCTCCCAGCTGATGAATTGGCGCATTCGAGTAAACAAATTTTCCTAATCTTTCTGTTCAAGCGCCATCTAC,6.97 RPM ratio (pull-down/input)
16,GATGATTGTTCTCCCAGCTGATGAATTGTCCCTGTCGAGTAAACAAATTTTCCTAATCTTTCTGTTCAAGCGCCATCTAC,0.319 RPM ratio (pull-down/input)
17,GATGATTGTTCTCCCAGCTGATGAATTAGAGATCTCGAGTAAACAAATTTTCCTAATCTTTCTGTTCAAGCGCCATCTAC,0.32 RPM ratio (pull-down/input)
18,GATGATTGTTCTCCCAGCTGATGAATTGCGCCTGTCGAGTAAACAAATTTTCCTAATCTTTCTGTTCAAGCGCCATCTAC,6.14 RPM ratio (pull-down/input)
19,GATGATTGTTCTCCCAGCTGATGAATTGTATTGTTCGAGTAAACAAATTTTCCTAATCTTTCTGTTCAAGCGCCATCTAC,6.04 RPM ratio (pull-down/input)
20,GATGATTGTTCTCCCAGCTGATGAATTATTTATGTCGAGTAAACAAATTTTCCTAATCTTTCTGTTCAAGCGCCATCTAC,2.12 RPM ratio (pull-down/input)
